Screening data (PubChem)
Neddyl block: blocks human cullin neddylation; P61081+Q13564; TR-FRET cullin neddylation, biochemical; inhibition, % at 25 µM; 360,000 tested, 0.58% active; in the data active = inhibition above about 36%
SUMO1 PPI mod: modulators of human SUMO1-mediated protein-protein interactions; P63165; SUMO1 binding to a labelled peptide, TR-FRET, 1 h; inhibition, % at 20 µM; 360,000 tested, 0.33% active; AID 602429; in the data active = inhibition above about 37%
Target sequence (P63165 whole entry, looked up): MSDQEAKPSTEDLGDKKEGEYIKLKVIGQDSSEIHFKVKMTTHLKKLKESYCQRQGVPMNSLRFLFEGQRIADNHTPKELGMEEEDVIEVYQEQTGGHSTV
ATG4B inh: blocks human ATG4B protease cleavage of LC3 substrate | ATG4B cleavage of LC3-PLA2, NBD-HPC fluorescence, 1 h | 340,000 tested, 0.51% active | inhibition, % at 8.33 µM; in the data active = inhibition above about 40%
Target sequence (Q9Y4P1 whole entry, looked up): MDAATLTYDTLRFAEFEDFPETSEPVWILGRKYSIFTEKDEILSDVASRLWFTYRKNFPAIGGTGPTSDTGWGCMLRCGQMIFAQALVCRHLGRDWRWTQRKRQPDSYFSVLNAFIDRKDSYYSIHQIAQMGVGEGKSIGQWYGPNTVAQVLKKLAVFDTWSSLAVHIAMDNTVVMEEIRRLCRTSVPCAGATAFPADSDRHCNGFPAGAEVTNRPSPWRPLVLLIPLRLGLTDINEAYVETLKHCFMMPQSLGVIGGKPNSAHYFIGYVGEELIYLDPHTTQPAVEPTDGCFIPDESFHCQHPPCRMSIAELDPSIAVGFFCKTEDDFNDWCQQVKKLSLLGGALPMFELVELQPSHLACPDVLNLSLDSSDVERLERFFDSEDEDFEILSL
Rin1 Abl inh: inhibitors of human Rin1-Abl protein interaction; P00519+Q13671; TR-FRET Rin1/Abl binding, biochemical; inhibition, % at 7.35 µM; 360,000 tested, 0.4% active; in the data active = inhibition above about 5%, passing the limit was not always enough
Each line names hits and unclear results; the compound was inactive in the other large screens; ! = repeats disagree. Most compounds without a hit are left out; they make up all but 1.7% or so of the library.

CCN(CC)c1ccc(/C=N/NC(=O)C(O)c2ccccc2)cc1 (centres undefined)	Neddyl block 55
COc1ccc(Cn2c(=O)[nH]c3cc(C(=O)N4CCN(c5ccc(OC)cc5)CC4)ccc3c2=O)cc1	none
N#Cc1c(-c2cccs2)nc(SCc2ccc(Cl)cc2)[nH]c1=O	ATG4B inh 49
Cc1ccc([N+](=O)[O-])cc1-c1ccc(/C=C(\C#N)c2[nH]nc(N)c2C#N)o1	SUMO1 PPI mod 58
CC1(C(=O)NCc2ccccc2)CN(S(C)(=O)=O)CC(=O)N1CCc1ccccc1F (centres undefined)	none (no result: ATG4B inh, Rin1 Abl inh)
Cc1cccc(C)c1N1CCN(C(=O)c2ccc3c(c2)OCO3)CC1	none
COc1nc(-c2ccccc2)ncc1S(=O)(=O)c1ccccc1	none
C#CCOCCOCCOCCNc1nc(N2CCN(C(=O)CCCCCCCCCCNC(=O)[C@H]([C@@H](C)CC)n3cc(CCCCCN)nn3)CC2)nc(N2CCN(C(=O)CCCCCCCCCCNC(=O)[C@H]([C@@H](C)CC)n3cc(CCCCN=C(N)N)nn3)CC2)n1	SUMO1 PPI mod 79 (no result: ATG4B inh)
CN1CCN(C(=O)c2ccc3c(=O)n(CCc4ccccc4)c(=S)[nH]c3c2)CC1	SUMO1 PPI mod 41.1
C=CC1=C(C(=O)O)N2C(=O)C(NC(=O)Cc3ccccc3)C2SC1 (centres undefined)	SUMO1 PPI mod 85
C[C@H](O)[C@@H]1C(=O)N2CCc3ccc(N4CCN(C)CC4)cc3[C@@H]2C[C@@H]1N(C)C(=O)c1ccco1	none (no result: ATG4B inh)
CC1(C)Oc2cc3oc(=O)ccc3c3c2C2C1CCC(C)(O3)C2O (centres undefined)	none (not shown: Neddyl block, ATG4B inh)
Cc1ccc(NC2CNC(=O)NC2=O)cc1C (centres undefined)	none
CC1=C(C(=O)OC(C)C)C(c2ccc(Cl)cc2)n2c(s/c(=C\c3ccc(OCC(=O)O)cc3)c2=O)=N1 (centres undefined)	SUMO1 PPI mod 97
O=C(O)c1ccccc1/C=N/NC(=O)c1cc(-c2ccco2)nc2ccccc12	Neddyl block 49.0, SUMO1 PPI mod 57.4
O=C(c1cnn2c(C(F)(F)F)cc(-c3cccs3)nc12)N1CCCC1	Neddyl block 44.4
COc1ccc(NC(=O)c2ccc(CNc3c(N4CCCC4)c(=O)c3=O)cc2)cc1Cl	SUMO1 PPI mod 58
Cc1ccc(C2(C)NC(=O)N(CC(=O)Nc3ccc4[nH]c(=O)[nH]c4c3)C2=O)cc1 (centres undefined)	SUMO1 PPI mod 72
CS(=O)(=O)N(Cc1ccccc1)c1ccc(C(=O)N2CCN(c3cccc(Cl)c3)CC2)cc1	ATG4B inh 56.5
COc1ccc(NC(=O)CN(C)C(=O)c2cccc(-n3cccc3)c2)cc1	none
CCCCCCN1C[C@H](n2cc(C3CC3)nn2)[C@@H](O)C[C@@H]1c1ccc(OC)cc1	none (no result: ATG4B inh)
COc1cc(/C=C2\CCc3c2nc2ccccc2c3C(=O)O)cc(OC)c1OC	SUMO1 PPI mod 48 (not shown: Neddyl block)
CC(OC(=O)c1ccc(NC(=O)CC#N)cc1)C(=O)Nc1ccc(Oc2ccccc2)cc1 (centres undefined)	SUMO1 PPI mod 54.0 (no result: ATG4B inh)
COc1cc2ccnc(C=O)c2cc1OC	none (no result: ATG4B inh)
CC(C)NC(=O)CN1CCN(C(c2ccnc3ccccc23)c2nnnn2-c2ccc3c(c2)OCCO3)CC1 (centres undefined)	none (no result: ATG4B inh, Rin1 Abl inh)
CN(CCOc1ccc(Cl)cc1)C(=O)c1cc(-c2ccco2)nc2ccccc12	Neddyl block 62.4
Cc1ccc(NC(=O)Nn2cnnc2)cc1Cl	SUMO1 PPI mod 49
C#CCOCCOCCOCCNc1nc(N2CCN(C(=O)CCCCCCCCCCNC(=O)Cn3cc(CCCCCN)nn3)CC2)nc(N2CCN(C(=O)CCCCCCCCCCNC(=O)Cn3cc(CCCCCN)nn3)CC2)n1	Rin1 Abl inh 13
O=c1c2ccccc2nc(COc2ccccc2)n1/N=C/c1ccc(O)c(O)c1	none
Cc1cccc(C)c1NC(=O)C1(C)CSCC(=O)N1C1CCN(Cc2ccccc2)CC1 (centres undefined)	none (no result: ATG4B inh, Rin1 Abl inh)
CCn1c(SCC(=O)N(C)c2c(N)n(Cc3ccccc3)c(=O)[nH]c2=O)nnc1-c1cccs1	none (no result: ATG4B inh)
CCn1c(=O)c2cc(C(=O)N3CCOCC3)sc2c2ccccc21	Neddyl block 47.9
COc1ccc2oc(C(=O)OCC(=O)N(C)C3CCCCC3)c(C)c2c1	Neddyl block 59.2
O=C(C1CCN(S(=O)(=O)c2ccc(Br)s2)CC1)N1CCc2ccccc21	ATG4B inh 41.2
CCOC(=O)C1=C(C)N=c2sc(=Cc3ccc(OCC(=O)O)cc3)c(=O)n2C1c1ccc(SC)cc1 (centres undefined)	SUMO1 PPI mod 107 (no result: ATG4B inh)
COc1ccc(-c2nc3ccc(C(=O)NCC(OC)OC)cc3nc2-c2ccc(OC)cc2)cc1	none
CCCCN1C=C(C(=O)OC)C(c2ccccc2Cl)C(C(=O)OC)=C1	SUMO1 PPI mod 46 (not shown: Neddyl block)
CCCCNC(=O)C1(C)CCN1C(=O)c1ccc2sccc2c1 (centres undefined)	none (no result: ATG4B inh)
CN(C)c1ccc(/C=C2/SC(=O)N(CCN=C3NS(=O)(=O)c4ccccc43)C2=O)cc1	SUMO1 PPI mod 41.4
CC1Cc2cc(S(=O)(=O)N3CCCC(C(=O)N4CCCCC4)C3)ccc2N1C(=O)C1CC1 (centres undefined)	none
Cc1ccc(-c2cc(-c3ccc(F)cc3)c(C#N)c(N)n2)o1	Neddyl block 52.9
OC(c1ccc(Cl)c(Cl)c1)c1ncc(-c2ccccc2C(F)(F)F)[nH]1 (centres undefined)	none (no result: ATG4B inh)
NC1=NC(=O)/C(=C/c2ccc(-c3ccc(S(N)(=O)=O)cc3)o2)S1	SUMO1 PPI mod 87.7
O=C(COC(=O)c1ccccc1Cl)NCc1cccs1	none (no result: ATG4B inh)
CC(C)NC(=O)C1(C)CCN1C(=O)c1ccccc1Oc1ccccc1 (centres undefined)	none (no result: ATG4B inh)
COc1ccc2oc(C(=O)OCC(=O)N3CC(C)CC(C)C3)c(C)c2c1 (centres undefined)	Neddyl block 60.5
COC(=O)C[C@H]1CC[C@@H](NC(=O)c2ccncc2)[C@@H](CO)O1	none (no result: ATG4B inh, Rin1 Abl inh)
O=C(O)c1cccc(-n2cccc2/C=C/[N+](=O)[O-])c1	SUMO1 PPI mod 67.7
O=C(NCc1cccs1)c1ccc2nc([C@@H]3O[C@H](CO)[C@H](O)[C@H](O)[C@H]3O)[nH]c2c1	none (no result: ATG4B inh)
O=C1Nc2ccccc2/C1=C/c1cnc(-c2ccccc2)[nH]1	SUMO1 PPI mod 42.5
O=C(O)c1cc(-c2ccco2)nc2cc3ccccc3cc12	SUMO1 PPI mod 38.2
O=C(CSc1nnc2ccc(-c3ccncc3)nn12)Nc1ccc(F)cc1	none
CC(C(=O)Nc1ccc(C#N)cc1)N(C)CC(=O)N(C)c1c(N)n(Cc2ccccc2)c(=O)[nH]c1=O (centres undefined)	SUMO1 PPI mod 46
